# Laboratory results: PubChem BioAssay AID1851 (National Center for Advancing Translational Sciences (NCATS), 2009)
# In all, about 16,000 compounds went through this assay and about 4,000 (25%) were called active. Not shown: some 26% with an inconclusive outcome. The call rests on the fitted dose curve; in most records, active means well fitted curve in the direction sought with a large enough effect; inconclusive means small, poorly fitted or top-dose-only effect, or effect the other way; inactive means no such curve, though single readings can be large or run the other way. The list is a sample of the results.
# Biological target: Cytochrome P450 2C9 (Homo sapiens) (UniProt P11712)
# Sequence (P11712 whole entry, looked up): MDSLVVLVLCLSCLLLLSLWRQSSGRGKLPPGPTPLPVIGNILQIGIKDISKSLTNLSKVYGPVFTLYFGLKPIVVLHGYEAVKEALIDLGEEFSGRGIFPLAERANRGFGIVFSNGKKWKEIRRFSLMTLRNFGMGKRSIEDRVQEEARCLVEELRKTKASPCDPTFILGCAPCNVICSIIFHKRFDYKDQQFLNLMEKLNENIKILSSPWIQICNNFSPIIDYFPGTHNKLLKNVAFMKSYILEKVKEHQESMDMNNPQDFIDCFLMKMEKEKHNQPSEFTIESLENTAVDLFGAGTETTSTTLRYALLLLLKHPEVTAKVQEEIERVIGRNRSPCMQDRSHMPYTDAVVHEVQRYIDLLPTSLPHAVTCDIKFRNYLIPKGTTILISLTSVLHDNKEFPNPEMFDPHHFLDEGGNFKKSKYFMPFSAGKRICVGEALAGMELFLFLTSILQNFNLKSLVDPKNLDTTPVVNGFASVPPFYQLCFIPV
# Test: Cytochrome panel assay with activity outcomes
# Settings: recombinant CYP, pro-luciferin dealkylation, luminescence, p450-cyp2c9; series mostly up to 57.1 µM; activity, negative = inhibition: at the top concentration
# Procedure: The P450 gene superfamily is involved in the metabolism and clearance of xenobiotics. This assay used various human CYP P450 isozymes to measure the dealkylation of various pro-luciferin substrates to luciferin. The luciferin is then measured by luminescence after the addition of a luciferase detection reagent. Pro-luciferin substrate concentration in the assay was equal to its KM for its CYP P450 isozyme. Inhibitors and some substrates limit the production of luciferin, and decrease measured luminescence.
# NCGC Assay Protocol Summary:
# 1, Reagent, 2 uL, Isozyme and Pro-Luciferin
# 2, Library compounds, 23 nl, 40 uM to 0.24 nM dilution series
# 3, Controls, 23 nl, Isozyme specific inhibitor
# 4, Reagent, 2 uL, NADPH regeneration solution
# 5, Incubation time, 60 min, Isozyme specific temperature
# 6, Reagent, 4ul, Detection reagent
# 7, Incubation time, 20 min, Isozyme specific temperature
# 8, Detection, 1 sec, ViewLux luminescent read
# The luciferase-based P450-GloTM Screening Systems were obtained from Promega (Madison, WI) for CYP 1A2 (V9770), CYP 2C9 (V9790), CYP2 C19 (V9880), CYP 2D6 (V9890), and CYP 3A4 Luciferin-PPXE (V9910) and were adapted for 1,536-well microplates and an automated protocol. The control compounds furafylline for 1A2 (F124), sulfaphenazole for CYP 2C9 (S0758), ketoconazole for CYP 2C19 (K1003), quinidine for 2D6 (Q3625), and ketoconazole for 3A4 (K1003) were purchased from Sigma Aldrich (St. Louis, MO). Recombinant P450 enzymes were obtained from baculovirus constructs expressed in insect cells (BD/Gentest).
# Medium-binding white solid Kalypsys plates used. Mixtures kept on ice. 1A2: 10 nM 1A2, 100 uM Luc-ME, 100 mM KPO4; 2C9: 10 nM 2C9, 100 uM Luc-H, 25 mM KPO4; 2C19: 5 nM 2C19, 10 uM Luc-H EGE, 50 mM KPO4; 2D6: 5 nM 2D6, 30 uM Luc-ME EGE, 100 mM KPO4; 3A4: 10 nM, 25 uM Luc-PPXE. All amounts are reflected in their final concentration, working concentration is 2x.
# NADPH regeneration solution: 1.3 mM NADP+, 3.3 mM glucose-6-phosphate, 3.3 mM MgCl2, 0.4 U/mL glucose-6-phosphate dehydrogenase for all isozymes, 200 mM KPO4 for 3A4. Mixture prepared at RT but kept on ice during automated run.
# RT incubation in auxilliary plate hotel for 1A2, 2D6, and 3A4; 37C for 2C9 and 2C19.
# Keywords: P450, CYP1A2, CYP2C19, CYP2C9, CYP2D6, CYP3A4, Luciferase, MLSMR, MLSCN, NIH Roadmap, qHTS, NCGC
# On the % scale 0 is the no-effect control and ±100 the full control effect.
SMILES,"activity, negative = inhibition",AC50
O=c1c(-c2cccs2)nc2cnc(N3CCNCC3)nc2n1Cc1cccs1,–,12.6 µM (active)
S=C1NCN2CCN(CC2)CNC(=S)C(=S)NCN2CCN(CC2)CNC1=S,-2.75% [at 11.4 µM] (inactive),–
Cc1ccccc1C(=O)c1c[nH]c(C(=O)NCC2CCCO2)c1 (stereo unspecified),25.6% (inactive),–
CCCN(CCC)CCCNC(=O)c1ccc2c(c1)N(CC)C(=O)c1ccccc1S2=O (stereo unspecified),-9.06% (inactive),–
FC(F)(F)c1ccc(N2CCN(c3cc(-c4ccccc4)nc4ncnn34)CC2)nc1,–,2.24 µM (active)
OCCn1cnc2c(SCc3ccccc3)ncnc21,12.5% [at 11.4 µM] (inactive),–
COc1ccc(C2=NOC(C(=O)NCCN3CCOCC3)C2)cc1 (stereo unspecified),-10.2% (inactive),–
Cc1cc(NC(=O)CSc2nnc(-c3ccccc3)n2Cc2ccco2)no1,–,10 µM (active)
C/C(=N/S(=O)(=O)c1ccc(Cl)c(Cl)c1)OCC(C)(C)C,6.28% [at 11.4 µM] (inactive),–
COc1c2occc2c(OC)c2c(=O)cc(C)oc12,-22.4% [at 25.6 µM] (inactive),–
COc1ccccc1N1CCN(C[C@@H](C(=O)NC(C)(C)C)c2ccccc2)CC1,9.59% (inactive),–
Cc1ccc(C)c(Cn2cnc3c(cnn3C(C)(C)C)c2=O)c1,–,8.91 µM (active)
COC(Cn1c(C)c(C(C)=O)c(C(C)=O)c1C)OC,26.1% (inactive),–
O=C(Nc1nnc(C2CC2)s1)C1Cc2ccccc2CN1S(=O)(=O)c1ccccc1F (stereo unspecified),–,3.16 µM (active)
CC(C)(C)c1c2c(c(C(C)(C)C)c3c1OCN(Cc1ccccc1)C3)OCN(Cc1ccccc1)C2,-7.82% [at 11.4 µM] (inactive),–
COCC(=O)N1CCC2(CC1)CN(Cc1ccccc1OC)C2,16.9% (inactive),–
Cc1nonc1NC(=O)OCCN1CCOC1=O,-14.1% (inactive),–
Cc1ccc(S(=O)(=O)/N=C(/Nc2c(C)n(C)n(-c3ccccc3)c2=O)c2ccc(Cl)cc2)cc1,–,11.2 µM (active)
COc1ccc(N2C(=O)NC3CC2(C)Oc2ccccc23)cc1OC (stereo unspecified),22.9% (inactive),–
CC[C@](N)(CCC(=O)O)C(=O)O,15% (inactive),–
CCOc1ccc(CC(C(N)=O)C(N)=O)cc1CN(C)C,-25.3% (inactive),–
CCOc1ccc(C(=O)Nc2ccc(Cl)cn2)cc1Cl,8.6% (inactive),–
COC(=O)C(C(=O)OC)C(C[N+](=O)[O-])c1ccc(OC)c(OC)c1 (stereo unspecified),-6.55% (inactive),–
COc1ccc(S(=O)(=O)N(CCc2ccccc2)CC(=O)N2CCOCC2)cc1,-22.5% (inactive),–

SMILES,"activity, negative = inhibition",AC50
C[C@@]1(C(=O)O)CCC[C@@H]1C(=O)O,2.33% [at 11.4 µM] (inactive),–
COc1ccc(C(=O)N2CCC3(CCCN(Cc4ccccc4OC)C3)CC2)cc1,-18.1% (inactive),–
CC1=N/C(=C\c2ccc([N+](=O)[O-])cc2)C(=O)N1c1ccc(Cl)cc1,4.62% (inactive),–
Cc1cccc(CNc2ncncc2-c2ccc3c(c2)OCO3)c1,-20.1% [at 2.29 µM] (inactive),–
CCN(CC(=O)O)CC(=O)O,8.87% [at 11.4 µM] (inactive),–
O=C(O)Cc1ccc(O)c(O)c1,-21.4% (inactive),–
CCOC(=O)CCN1C(=O)[C@H]2[C@H]3[C@H](O)[C@H](O)C/C(=N/OC[C@@H](O)COCc4ccco4)[C@@H]3CC[C@@H]2C1=O,-5.27% [at 11.4 µM] (inactive),–
N[C@@H](Cc1c[nH]c2ccccc12)C(=O)O,9.92% (inactive),–
Cn1c(=O)c2c(nc(C(=N)SCC(=O)O)n2C)n(C)c1=O,-13.3% [at 11.4 µM] (inactive),–
Cc1cc(=O)c2c(O)c(O)ccc2o1,19.8% (inactive),–
Cc1[nH]n(C(C)(C)C)c(=O)c1Sc1ccccc1,–,7.08 µM (active)
COc1ccc(COC(=O)N/N=C(\C)CC(=O)Nc2c(C)cc(C)cc2C)cc1,–,14.1 µM (active)
N#Cc1cccc(-c2nc3cnc(N4CCNCC4)nc3n(C3CC3)c2=O)c1,–,0.631 µM (active)
NC1=C(O)C(=O)[C@H](c2c[nH]c3ccc(OCc4ccccc4)cc23)O1,-27.4% [at 11.4 µM] (inactive),–
Cc1cc2c(=O)[nH]c(N)nc2nc1C,0.234% [at 11.4 µM] (inactive),–
O=Nc1c(O)n(Cc2cccc(Cl)c2)c2ccccc12,–,2.51 µM (active)
O=C(O)CCC(=O)N1CCC[C@H]1C(=O)O,21.5% (inactive),–
Cc1ccc(C)c(-c2cc(C(=O)NCc3cccs3)c3ccccc3n2)c1,–,1.26 µM (active)
COc1ccccc1NC(=O)CN1CCN(c2ccccc2F)CC1,–,5.01 µM (active)
CCN(CC)C(=O)C1CC(=O)N(c2ccc(OC)cc2)C1c1ccc(OC)cc1 (stereo unspecified),-35.3% (inactive),–
Cc1nnc(-c2cnn(-c3ccccc3)c2N)n1Cc1ccncc1,–,14.1 µM (active)
CC(C)(C)NC(=O)C(c1ccccn1)N(C(=O)C1CSC(=O)C1)c1ccc(F)cc1 (stereo unspecified),-13.1% (inactive),–
Cc1[nH]n2c(=O)c(C#N)c(-c3ccccc3)nc2c1-c1ccccc1,–,11.2 µM (active)
